Compound activity (PubChem)
A549 viability = kills or reduces viability of A549 cells in Nrf2 counter-screen. A549 ARE-Fluc cells, CellTiter-Fluor viability, 18-24 h. Potency, µM (series often up to 46 µM), for inactives: top-dose activity change, negative = cytotoxicity, most hits filed as inhibitors. hit rate 0.16% among 390,000. AID 504648; further: on the % scale 0 is the no-effect control and ±100 the full control effect
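A549 ARE_Fluc cells in 5% FBS OPTI-MEM were exposed to compounds in concentration-response for 18-24 h at 37 deg C. Viability was read by CellTiter-Fluor fluorescence (Ex 405/Em 525) after 30 min, before the luciferase read.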
Nrf2 block = Nrf2 pathway inhibition; A549 ARE-Fluc reporter, luciferase luminescence, 18-24 h; Potency, µM (series often up to 46 µM), inactives show at the top dose activity change, negative = inhibition, actives largely listed as inhibitors; hit rate 2.1% among 360,000; further: on the % scale 0 is the no-effect control and ±100 the full control effect; nearly all actives have a fitted effect of over 60% in size
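Concentration-response testing used A549 ARE_Fluc cells at 5000 cells/well. Following an 18-24 h compound incubation, viability was read by fluorescence (Ex 405/Em 525) and luciferase output by luminescence.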
Nrf2 activator = activates Nrf2 signaling; Potency, µM (series often up to 46.1 µM), inactives show at the top dose activation, most hits filed as activators; AREc32 ARE-luciferase reporter (MCF7-derived line), luminescence, 24 h; AID 624171; hit rate 0.31% among 410,000; further: % of control where 0% means no effect; nearly all actives have a fitted effect of over 65% in size
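Quantitative high-throughput format: AREc32 reporter cells, 1000 per well, received compound by pin transfer and were incubated 24 hr at 37 deg C, 5% CO2, before Steady-Glo luminescence detection.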
Pin1 inh = blocks the human prolyl isomerase Pin1; Q13526; Pin1 FP peptide displacement, HiFluor488, 10 min; Potency, µM (doses to about 115 µM), for inactives: at the highest dose activity, negative = inhibition, most hits filed as inhibitors; hit rate 0.009% among 390,000; active means well fitted inhibition curve with a large enough effect in the polarisation, with a control signal flat, not every such curve was filed as active; inconclusive means small, poorly fitted or top-dose-only effect, or effect the other way, or a change in a side signal; inactive means no such curve, though single readings can be large or run the other way; the % refers to the polarisation; further: on the % scale 0 is the no-effect control and ±100 the full control effect
Target sequence (Q13526 whole entry, looked up): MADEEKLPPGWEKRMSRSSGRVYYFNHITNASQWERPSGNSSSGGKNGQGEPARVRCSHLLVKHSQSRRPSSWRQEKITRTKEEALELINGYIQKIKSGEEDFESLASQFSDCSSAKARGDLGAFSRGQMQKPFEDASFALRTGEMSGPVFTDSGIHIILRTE
Active calls of the source: *; ? = inconclusive; nt = no result shown; ! = not active in a repeat; [ ] = another dose, or the depositor's remark. Compounds with a hit are over-represented: about 2.2% of the library has one in this group of screens. Unless noted, the call rests on the fitted dose curve; in most records, active means well fitted curve in the direction sought with a large enough effect; inconclusive means small, poorly fitted or top-dose-only effect, or another doubt; inactive means no such curve, though single readings can be large; an effect the other way counts as inactive or inconclusive. Potency means the concentration at half of the fitted maximal effect.

SMILES	A549 viability	Nrf2 block	Nrf2 activator	Pin1 inh
CCc1c(C#N)c(SCCC(=O)Nc2ccc(F)cc2)nc2c1C(=O)CC(C)(C)C2	?	18µM*	0%	11%
CCN(c1ccccc1)S(=O)(=O)c1ccc(C(=O)Nc2nnc(C3CC3)o2)cc1	?	12µM*	0%	0%
O=C(Nc1nc2c(F)cccc2s1)c1ccco1	1%	?	7.1µM*	0%
COc1ccc(/C=N/NC(=O)c2ccoc2C)cc1COc1ccc(Cl)cc1	-28%	13µM*	3%	15%
Cc1ccc(Cl)c(NC(=O)COC(=O)c2ccccc2C(=O)c2ccc(Cl)c([N+](=O)[O-])c2)c1Cl	?	23µM*	0%	10%
COc1ccc(NC(=O)C2CCCN(S(=O)(=O)c3ccc4c(c3)CC(C)N4C(C)=O)C2)cc1 (stereo not drawn)	-2%	?	0%	2%
CCOC(=O)c1c(C)[nH]c(C)c1S(=O)(=O)NCC(=O)Nc1cccc(SC)c1	-9%	0%	1%	0%
COc1ccc(Cn2c(C(=O)O)c(CNCCc3cc(OC)ccc3OC)c3ccc(C)cc32)cc1	?	?	-1%	0%
COc1ccc(S(=O)(=O)Cc2ccc(C(=O)NC3CCCCC3)o2)cc1	1%	15µM*!	0%	3%
COC(=O)C1=C(C)N(c2ccc(C(=O)OC)cc2)C(=O)C1	-8%	-13%	3%	-1%
O=C1c2ccccc2C(=O)N1c1ccccn1	2%	?	nt	-17%
COc1ccc(CC(=O)Nc2ccc3nc(Nc4cccc(Cl)c4)cc(C)c3c2)cc1	?	26µM*	1%	10%
CC1CCC(NC(=O)c2ccc3c(c2)S(=O)(=O)c2ccccc2C3=O)CC1 (stereo not drawn)	-13%	16µM*	4%	10%
Fc1ccccc1-c1ccc(-c2nc3ccc(Cl)cn3c2Nc2ccc(Cl)cc2)o1	-6%	?	nt	44%
Cc1onc(-c2c(Cl)cccc2Cl)c1C(=O)N/N=C(\N)COc1ccc(Cl)cc1	-28%	8.2µM*	-1%	-8%
Cn1c2ccsc2c2cnn(Cc3ccccc3F)c(=O)c21	-5%	18%	nt	-7%
COc1ccc(N(Cc2ccccc2)C(=O)c2nc(S(C)(=O)=O)ncc2Cl)cc1	?	?	?	9%
COc1cccc2c1C(=O)c1c(O)c3c(c(O)c1C2=O)C[C@@](O)(C(=O)CO)C[C@@H]3O[C@H]1C[C@H](N)[C@H](O)[C@H](C)O1	-22%	?	-2%	6%
CCOC(=O)C1=C(CS(=O)(=O)c2ccc(C)cc2)NC(=O)NC1c1ccc(O)c(OC)c1 (stereo not drawn)	-4%	1%	0%	-3%
O=C(NC1CCCCC1)c1cc(Nc2cccc(C(F)(F)F)c2)nc2ccccc12	17%	nt	1%	-1%
COc1cc(C)ccc1OCCn1c(-c2ccc(Cl)cc2)nc2ccccc2c1=O	4%	11%	0%	0%
N#C/C(=C\c1ccc(O)c([N+](=O)[O-])c1)c1nc2ccccc2s1	15µM*	?	8%	-12%
COCCn1c(=NC(=O)c2ccc3c(c2)OCCO3)sc2cc(S(N)(=O)=O)ccc21	-14%	13µM*	-1%	139%
Cc1ccc2oc(C(Cl)(Cl)Cl)cc(=O)c2c1	?	1%	22µM*	-2%
Cc1nc(NC(C)c2ccccc2)c2oc3ccccc3c2n1 (stereo not drawn)	-14%	13µM*	4%	-2%
SMILES	A549 viability	Nrf2 block	Nrf2 activator	Pin1 inh
CC(=O)c1ccccc1Oc1cc(NN2CCCCC2)c([N+](=O)[O-])cc1[N+](=O)[O-]	-19%	26µM*	1%	1%
COc1ccc(-c2sc3ccc(N4CCOCC4)cc3c2C#CC(C)(C)O)cc1	-5%	7%	4%	-5%
Cc1nn(Cc2ccc(C(=O)NC(C)(C)C)o2)c(C)c1Br	-16%	18µM*	1%	4%
COCCc1nn2c(=O)cc(COC(=O)COc3ccccc3C)nc2s1	3%	?	0%	-2%
COc1ccc(N2CCN(C(=S)Nc3cccc(C)c3C)CC2)cc1	?	26µM*	0%	0%
COC(=O)c1[nH]c2c(c1C)C(=O)CC(c1ccc(OC)c(OC)c1)C2 (stereo not drawn)	-4%	?	0%	-5%
O=C(CN(CCc1ccccc1)S(=O)(=O)c1ccccc1)NCc1ccc(Cl)cc1	-13%	21µM*	0%	18%
